Results filed as inconclusive are left out. Calls of active or inactive are those of the source. Unless noted, the call rests on the fitted dose curve; in most records, active means well fitted curve in the direction sought with a large enough effect in the repeat runs; inconclusive means weak or mixed curves; inactive means no such curve, though single readings can be large; an effect the other way counts as inactive or inconclusive.
Tests used:
[1] = qHTS assay to identify small molecule antagonists of the sonic hedgehog signaling (Shh) pathway (AID 1259369; calls by dose curve; further: nearly all actives have a fitted effect of over 45% in size)
Summary of the method: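 For antagonist detection, the reporter line received test compounds together with conditioned medium, incubated 24hr at 37 C, 5% CO2, then luminescence was recorded following 30min room-temperature luciferase reagent incubation.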

[2] = qHTS assay to identify small molecule agonists of the androgen receptor (AR) signaling pathway in the presence of an antagonist - cell viability counter screen (AID 1259379);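 further: MDA-kb2 human breast cancer cells carrying an MMTV luciferase reporter; series mostly up to about 92 µM; nearly all actives have a fitted effect of over 25% in size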
Summary of the method: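 Seed MDA-kb2 at 3,000 cells/well; incubate 5 hr, 37C, 0% CO2. Add nilutamide to 3.0uM final, then pin compounds at 15 concentrations. Incubate 16 hr. Add CellTiter-Fluor at 15 hr, read fluorescence after 1 hr.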

[3] = qHTS assay to identify small molecule agonists of the estrogen receptor beta (ER-beta) signaling pathway - cell viability counter screen (AID 1259380); further: nearly all actives have a fitted effect of over 30% in size
Summary of the method: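 CellTiter-Glo read, 30 min RT, same wells as bla assay; cells ER-beta-UAS-bla HEK293T; 16 hr compound, 37C; medium 2% charcoal-stripped FBS.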

[4] = qHTS assay to identify small molecule antagonists of the estrogen receptor beta (ER-beta) signaling pathway - cell viability counter screen (AID 1259382);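 further: HEK293T cells carrying ER-beta-UAS-bla reporter stimulated with estradiol; series mostly up to about 92 µM; nearly all actives have a fitted effect of over 55% in size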
Summary of the method: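 In this multiplexed counter screen, cells were seeded at 2,000 per well in medium with 2% charcoal-stripped FBS and incubated 6 hr before compound and 1nM final E2 were added. Sixteen hours later, ATP-based luminescence reported viability.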

[5] = qHTS assay to identify small molecule agonists or antagonists of the thyroid stimulating hormone receptor (TSHR) signaling pathway - wild type cell line counter screen (AID 1259384; calls by dose curve)
Summary of the method: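 Wild-type HEK293 cells were plated 18 h at 37 C/5% CO2, pin-dosed with compound plus Ro20-1724 medium, held 30 min at room temperature, then given cAMP-d2 and anti-cAMP-cryptate; fluorescence was read after 1 h. Fifteen concentrations, triplicate.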

[6] = target: Thyrotropin receptor (Homo sapiens) (UniProt P16473); assay: qHTS assay to identify small molecule antagonists of the thyroid stimulating hormone receptor (TSHR) signaling pathway (AID 1259385; calls by dose curve; further: nearly all actives have a fitted effect of over 20% in size)
Summary of the method: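 TSHR-HEK293 cells were plated and held 18 h at 37C/5% CO2, then given compound plus Ro20-1724 and stimulated with TSH at 1.5 ng/mL final. After 30 min at room temperature, cAMP was detected with cAMP-d2/anti-cAMP-cryptate (1 h) by fluorescence.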

[7] = qHTS assay to identify small molecule agonists of the estrogen receptor alpha (ER-alpha) signaling pathway in the presence of an antagonist - cell viability counter screen (AID 1259386);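 further: series mostly up to about 92 µM; cells exposed to compounds for 22 h at 37 °C before the viability read; nearly all actives have a fitted effect of over 30% in size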
Summary of the method: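 Viability counter screen using VM7Luc4E2 (full-length ER-alpha, four ERE-luciferase). The cells were treated with compounds alongside ICI-182,780 10.0nM for 22hr, and live-cell protease fluorescence was quantified with CellTiter-Fluor.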

[8] = target: Progesterone receptor (Homo sapiens) (UniProt P06401); assay: qHTS assay to identify small molecule antagonists of the progesterone receptor (PR) signaling pathway (AID 1346795; active means well fitted inhibition curve with a large enough effect in the signal ratio in the repeat runs, not every such curve was filed as active; the % refers to the signal ratio)
Summary of the method: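 Antagonist mode with agonist R5020 at 1 nM final and 16 hr incubation at 37C. Reporter was beta-lactamase driven by UAS in HEK293T (PR-UAS-bla), 2% charcoal-stripped serum; signal from LiveBLAzer FRET substrate, 2 hr at room temperature.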

[9] = qHTS assay to identify small molecule antagonists of the progesterone receptor (PR) signaling pathway - cell viability counter screen (AID 1346798); further: series mostly up to about 92 µM; nearly all actives have a fitted effect of over 50% in size
Summary of the method: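 Cytotoxicity read as CellTiter-Glo luminescence (30 min, room temperature) in the same wells as the beta-lactamase readout. HEK293T PR-UAS-bla cells in charcoal-stripped 2% FBS received compound and R5020, then 16 h at 37C, 5% CO2.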

[10] = qHTS assay to identify small molecule agonists of the progesterone receptor (PR) signaling pathway - cell viability counter screen (AID 1346799; calls by dose curve; further: nearly all actives have a fitted effect of over 45% in size)
Summary of the method: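 Cytotoxicity measured by CellTiter-Glo luminescence (30 min, RT) in the same wells as the PR beta-lactamase agonist read. Those HEK293T cells had 16 h compound treatment at 37 C in 2% charcoal-stripped FBS medium.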

[11] = qHTS assay to identify small molecule antagonists of the TGF-beta/Smad signaling pathway - cell viability counter screen (AID 1346824); further: nearly all actives have a fitted effect of over 50% in size
Summary of the method: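 SBE-bla HEK 293T cells were plated overnight at 37 C, then given compounds in DMSO plus TGF-beta1 (added as 0.25 ng/mL solution) for 5 hr. After the bla read, CellTiter-Glo was added to the same wells and luminescence read after 30 min at room temperature.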

[12] = qHTS assay to identify small molecule agonists of the TGF-beta/Smad signaling pathway - cell viability counter screen (AID 1346829); further: top concentration of the series differs between compounds; nearly all actives have a fitted effect of over 45% in size
Summary of the method: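 SBE-bla HEK 293T cells plated overnight, compound exposure 5 hr at 37 C. Viability read in the same wells by CellTiter-Glo luminescence after 30 min at room temperature, following the beta-lactamase read.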

[13] = qHTS assay to identify small molecule agonists of the TGF-beta/Smad signaling pathway (AID 1346859; active means well fitted activation curve with a large enough effect in the signal ratio in the repeat runs, not every such curve was filed as active; the % refers to the signal ratio; further: series mostly up to about 77 µM)
Summary of the method: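 Fluorescence (ex 405 nm; em 460 and 530 nm) was read 2 h after LiveBLAzer FRET substrate at RT. The preceding compound treatment of overnight-plated SBE-bla HEK293T cells lasted 5 h at 37 C.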

[14] = target: Thyrotropin-releasing hormone receptor (Homo sapiens) (UniProt P34981); assay: qHTS assay to identify small molecule antagonists of the thyrotropin-releasing hormone receptor (TRHR) signaling pathway (AID 1346877; active means well fitted inhibition curve with a large enough effect in the repeat runs, not every such curve was filed as active; further: series mostly up to about 51 µM)
Summary of the method: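 Following an 18 h incubation at 37 °C and a 2 h calcium dye load, TRHR-HEK293 cells were exposed to compound (5 min, room temperature) and challenged with TRH, 1 nM final.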

[15] = target: Thyrotropin-releasing hormone receptor (Homo sapiens) (UniProt P34981); assay: qHTS assay to identify small molecule agonists of the thyrotropin-releasing hormone receptor (TRHR) signaling pathway (AID 1346891; calls by dose curve; further: series mostly up to about 58 µM)
Summary of the method: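 Agonist-mode intracellular calcium readout: kinetic fluorescence over 3 min at 1 s intervals after compound addition to TRHR-HEK293 cells (18 h seeded, 2 h dye-loaded at 37 C). Fifteen concentrations, triplicates.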

[16] = target: Progesterone receptor (Homo sapiens) (UniProt P06401); assay: qHTS assay to identify small molecule agonists of the progesterone receptor (PR) signaling pathway (AID 1346784; calls by dose curve; further: nearly all actives have a fitted effect of over 30% in size)
Summary of the method: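 Agonist qHTS: compounds pinned onto 3,000 PR-UAS-bla HEK 293T cells per well in charcoal-stripped serum medium, 16hr at 37C, then beta-lactamase activity measured by LiveBLAzer FRET fluorescence after 2 hours at room temperature.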

Measured: Potency

Sequence of Thyrotropin receptor (Homo sapiens) (P16473 whole entry, looked up): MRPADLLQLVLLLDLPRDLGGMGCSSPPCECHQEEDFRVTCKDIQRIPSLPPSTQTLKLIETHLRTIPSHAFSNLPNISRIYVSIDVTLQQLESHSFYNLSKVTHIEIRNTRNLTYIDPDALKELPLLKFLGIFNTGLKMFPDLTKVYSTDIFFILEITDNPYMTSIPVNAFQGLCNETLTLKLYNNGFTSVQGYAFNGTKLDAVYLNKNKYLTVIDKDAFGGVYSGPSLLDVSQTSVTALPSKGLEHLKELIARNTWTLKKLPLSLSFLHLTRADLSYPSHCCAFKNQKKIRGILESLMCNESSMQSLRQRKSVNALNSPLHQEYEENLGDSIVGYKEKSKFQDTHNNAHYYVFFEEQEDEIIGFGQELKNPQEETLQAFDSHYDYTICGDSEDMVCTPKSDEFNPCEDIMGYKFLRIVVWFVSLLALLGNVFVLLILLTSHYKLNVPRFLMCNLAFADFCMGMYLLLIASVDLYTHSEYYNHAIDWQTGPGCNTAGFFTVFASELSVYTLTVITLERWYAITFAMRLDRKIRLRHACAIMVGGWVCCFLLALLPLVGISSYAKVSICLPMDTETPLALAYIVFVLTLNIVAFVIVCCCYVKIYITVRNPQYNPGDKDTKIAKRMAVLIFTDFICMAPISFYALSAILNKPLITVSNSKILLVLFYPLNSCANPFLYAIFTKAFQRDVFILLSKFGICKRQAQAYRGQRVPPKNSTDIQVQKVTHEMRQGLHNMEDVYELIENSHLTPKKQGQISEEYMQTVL
Sequence of Thyrotropin-releasing hormone receptor (Homo sapiens) (P34981 whole entry, looked up): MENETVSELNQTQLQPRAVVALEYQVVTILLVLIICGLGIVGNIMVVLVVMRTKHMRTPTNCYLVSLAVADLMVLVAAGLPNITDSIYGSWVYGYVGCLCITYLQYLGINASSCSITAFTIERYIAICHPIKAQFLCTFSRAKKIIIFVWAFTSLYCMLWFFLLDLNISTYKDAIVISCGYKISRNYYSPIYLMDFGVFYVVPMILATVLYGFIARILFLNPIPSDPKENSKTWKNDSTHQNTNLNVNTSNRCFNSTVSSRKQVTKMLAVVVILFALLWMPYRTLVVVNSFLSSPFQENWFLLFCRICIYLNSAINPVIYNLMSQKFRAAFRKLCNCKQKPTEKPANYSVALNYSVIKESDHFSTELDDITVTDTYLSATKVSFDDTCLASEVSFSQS
Sequence of Progesterone receptor (Homo sapiens) (P06401 whole entry, looked up): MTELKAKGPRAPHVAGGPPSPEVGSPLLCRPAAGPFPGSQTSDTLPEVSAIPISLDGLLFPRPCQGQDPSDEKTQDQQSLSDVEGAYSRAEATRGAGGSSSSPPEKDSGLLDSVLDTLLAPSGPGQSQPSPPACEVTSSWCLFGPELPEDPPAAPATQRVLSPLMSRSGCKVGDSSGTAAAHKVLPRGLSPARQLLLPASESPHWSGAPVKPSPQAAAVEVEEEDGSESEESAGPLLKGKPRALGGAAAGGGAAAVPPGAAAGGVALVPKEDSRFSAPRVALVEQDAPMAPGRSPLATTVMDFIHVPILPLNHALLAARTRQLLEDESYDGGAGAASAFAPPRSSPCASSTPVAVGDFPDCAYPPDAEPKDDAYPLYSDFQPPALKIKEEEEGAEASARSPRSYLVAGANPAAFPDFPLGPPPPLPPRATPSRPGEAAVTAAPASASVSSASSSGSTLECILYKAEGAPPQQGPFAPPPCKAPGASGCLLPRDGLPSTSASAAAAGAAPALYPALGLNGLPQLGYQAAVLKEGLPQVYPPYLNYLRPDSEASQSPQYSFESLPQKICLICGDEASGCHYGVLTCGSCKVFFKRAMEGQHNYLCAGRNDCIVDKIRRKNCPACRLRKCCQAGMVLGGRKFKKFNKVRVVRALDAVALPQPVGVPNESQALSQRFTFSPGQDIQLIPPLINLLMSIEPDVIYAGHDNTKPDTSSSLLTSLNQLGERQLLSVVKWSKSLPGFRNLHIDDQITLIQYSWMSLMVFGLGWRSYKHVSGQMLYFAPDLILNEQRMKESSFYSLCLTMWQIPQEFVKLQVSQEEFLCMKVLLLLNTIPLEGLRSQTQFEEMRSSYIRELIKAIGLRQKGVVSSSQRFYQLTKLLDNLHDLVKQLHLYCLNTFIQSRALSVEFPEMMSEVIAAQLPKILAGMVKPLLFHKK

CCOC(=O)C(F)(F)F
inactive: [1] | [2] | [3] | [4] | [5] | [6] | [7] | [8] | [9] | [10] | [11] | [12] | [13] | [14] | [15]

COCCCN1CCC(NC(=O)c2cc(Cl)c(N)c3c2OCC3)CC1
inactive: [1] | [2] | [3] | [4] | [5] | [6] | [7] | [16] | [8] | [9] | [10] | [11] | [12] | [13]

O=C(NCCO[N+](=O)[O-])c1cccnc1
inactive: [1] | [2] | [3] | [4] | [5] | [6] | [7] | [16] | [8] | [9] | [10] | [11] | [12] | [14] | [15]

CCC(C)O (stereo unspecified)
inactive: [1] | [2] | [3] | [4] | [5] | [6] | [7] | [8] | [9] | [11] | [13] | [15]

— PubChem BioAssay (Tox21)
